From PubChem BioAssay (NCATS)
Inconclusive results are not listed. Unmarked numbers belong to inactive results. The call rests on the fitted dose curve.

Assay: Cell Viability - MRC5 (AID 434);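 further: potency reflects cytotoxicity seen as loss of intracellular ATP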
Settings: MRC5 lung fibroblast viability, qHTS
Description: NIH Chemical Genomics Center [NCGC]
NIH Molecular Libraries Screening Centers Network [MLSCN]
National Institutes of Environmental Health Sciences [NIEHS]
National Toxicology Program [NTP]
We have developed a 1536-well cell-based assay for quantitative high throughput screening (qHTS) against a number of cell lines to determine in vitro cytotoxicity of small molecules. This particular assay uses the MRC5 cell line which is derived from normal human lung fibroblasts.
NCGC Assay Protocol Summary:
The CellTiter-Glo luminescent cell viability assay (Promega) is a homogeneous method to measure the number of viable cells in culture. The end point readout of this assay is based on quantitation of intracellular ATP, an indicator of metabolic activity, using the luciferase reaction. Luciferase catalyzes the oxidation of beetle Luciferin to oxyluciferin and light in the presence of ATP. The luminescent signal is proportional to amount of ATP present.
Using the CellTiter-Glo luminescent cell viability assay, the amount of cellular ATP was measured in the MRC5 cell line with complete culture medium following compound treatment for 40 hours. The assay was performed in opaque white Kalypsys 1536-well plates. In the screen, tamoxifen and doxorubicin were used as positive controls. Library compounds were measured for their ability to cause acute toxicity in the cell line, as reflected by a decrease in intracellular ATP levels, in a concentration-dependent manner. Data were normalized to the controls for basal activity (DMSO only) and 100% inhibition (100 uM tamoxifen). AC50 values were determined from concentration-response data modeled with the standard Hill equation.
qHTS protocol for CellTiter Glo MRC5 cellular assay
[Step] [Parameter] [Value] [Description]
1. Reagent; 5 uL; 1500 MRC5 cells/well
2. Time; 5 hr; 37 °C incubation
4. Controls; 23 nL; Tamoxifen 0.34 uM to 100 uM & Doxorubicin 0.02 nM to 100 uM
5. Time; 40 hr; 37 °C incubation
6. Reagent; 5 uL; CellTiter Glo reagent
7. Time; 20 min; Room Temperature
8. Detection; Luminescence; Viewlux plate reader
Keywords: cell viability, cytotoxicity, MRC5 cell line, luminescence, NTPHTS, NTPHTS_NCGC, NIEHS, EPA, DSSTox, MLSMR, MLSCN, NIH Roadmap, qHTS, NCGC
Potency means the concentration at half of the fitted maximal effect.

SMILES	Potency [µM]
Oc1cccc(Cl)c1	> 92
Nc1c(Cl)cc([N+](=O)[O-])cc1Cl	> 92
Cc1cccc(C)c1N	> 92
Cc1cc(Cl)ccc1O	> 92
O=[N+]([O-])c1ccc2c3c(cccc13)CC2	> 92
S=C1NCCN1	> 92
O=C(O)C(Cl)(Cl)Br	> 92
O=c1ccc(=O)[nH][nH]1	> 92
ClC(Cl)(Cl)C(Cl)(Cl)Cl	> 92
CC(=O)CCC(C)=O	> 92
ClCC(Br)CBr (stereo not given)	> 92
ClC=CCl	> 92
C=CC(=O)OCCO	> 92
O=[N+]([O-])c1ccc(O)c([N+](=O)[O-])c1	> 92
C1CC2OC2CC1C1CO1 (stereo not given)	> 92
C/C=C/C=O	> 92
CC(C#N)CCC#N (stereo not given)	> 92
CCOP(=S)(OCC)SCCSCC	> 92
CCCCCOC(=O)c1ccccc1C(=O)OCCCCC	> 92
O=[N+]([O-])c1c(Cl)c(Cl)c(Cl)c(Cl)c1Cl	> 92

SMILES	Potency [µM]
O=[N+]([O-])CCO	> 92
FC(Cl)(Cl)Cl	> 92
COC(C)(C)C	> 92
CN(C)c1ccc(N(C)C)cc1	> 92
CCOC(=O)CC(SP(=O)(OC)OC)C(=O)OCC (stereo not given)	> 92
CN(C)C(=O)Nc1cccc(C(F)(F)F)c1	> 92
CCOS(C)(=O)=O	> 92
O=C(O)C(Cl)Br (stereo not given)	> 92
Nc1ccc(Cl)c(Cl)c1	> 92
CCSC(=O)N1CCCCCC1	> 92
C[N+](=O)[O-]	> 92
C(CCOCC1CO1)COCC1CO1 (stereo not given)	> 92
N#C/C(N)=C(/N)C#N	> 92
C=CCBr	> 92
Cc1ccc(N)c(C)c1	> 92
CCCBr	> 92
O=[N+]([O-])c1ccccc1-c1ccccc1	> 92
OCCBr	> 92
O=C(O)C(Br)Br	> 92
Oc1c(Cl)cccc1Cl	> 92
